Results as given in PubChem BioAssay (NCI).
This is part of a sample that, as a whole, favours compounds with a hit. Of some 79,000 tested, about 15% had one in any assay. Values without a mark were called inactive. Activity calls are given as the source filed them. Rule as the data show it: active = growth inhibition above about 70%; inactive = the rest. Where a SMILES comes first, the peptide text is derived from it. The star is where a group is joined. X7 = Clc1c(Cl)c(Cl)c(O*)c(Cl)c1Cl; Boc = CC(C)(C)OC(=O)*; OBn = c1ccc(CO*)cc1; Bn = c1ccc(C*)cc1

Tests used:
[1] = NCI Yeast Anticancer Drug Screen. Data for the rad50 strain (AID 155);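 also: 0% = growth of vehicle-only cultures of the same strain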; conditions: S. cerevisiae rad50 strain growth inhibition, hits give high values
In short: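 Growth of the mutant yeast was measured after compound exposure and referenced to vehicle-treated cultures.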

[2] = NCI Yeast Anticancer Drug Screen. Data for the mec2-1 strain (AID 157); conditions: S. cerevisiae mec2-1 strain, hits give high values
In short: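 Yeast mec2-1 mutant treated with compound. Readout: growth inhibition vs vehicle controls.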

[3] = NCI Yeast Anticancer Drug Screen. Data for the sgs1 mgt1 strain (AID 161);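 also: 0% = growth of cultures given vehicle only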; conditions: S. cerevisiae sgs1 mgt1 strain, hits give high values
In short: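 Mutant yeast exposed to compound; growth scored against vehicle-only wells.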

[4] = NCI Yeast Anticancer Drug Screen. Data for the cln2 rad14 strain (AID 165);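 also: 0% = growth equal to vehicle treated cultures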; conditions: S. cerevisiae cln2 rad14 strain, hits give high values
In short: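 cln2 rad14 yeast strain; compound exposure; growth inhibition read vs vehicle controls.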

[5] = NCI Yeast Anticancer Drug Screen. Data for the bub3 strain (AID 167); conditions: S. cerevisiae bub3 mutant strain, hits give high values
In short: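 Whole-cell yeast assay. The mutant strain was incubated with compounds, and growth inhibition was determined by comparison with vehicle-treated cells.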

[6] = NCI Yeast Anticancer Drug Screen. Data for the mlh1 rad18 strain (AID 175); conditions: S. cerevisiae mlh1 rad18 strain growth inhibition, hits give high values
In short: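 Yeast w/ defined DNA-repair lesions; compound exposure; growth vs vehicle controls → % inhibition.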

[7] = at 5.0 µM (retest, dose inferred, filed as 0.5)
[8] = at 50.0 µM (retest, dose inferred, filed as 5.0)

SMILES | growth inhibition [1, 7] | growth inhibition [1, 8] | growth inhibition ([1]; at 50.0 µM) | growth inhibition [2, 7] | growth inhibition [2, 8] | growth inhibition ([2]; at 50.0 µM) | growth inhibition [3, 7] | growth inhibition [3, 8] | growth inhibition ([3]; at 50.0 µM) | growth inhibition [4, 7] [%] | growth inhibition [4, 8] | growth inhibition ([4]; at 50.0 µM) | growth inhibition [5, 7] | growth inhibition [5, 8] | growth inhibition ([5]; at 50.0 µM) | growth inhibition [6, 7] | growth inhibition [6, 8] | growth inhibition ([6]; at 50.0 µM)
COc1ccc(/C=C2\Sc3scc(-c4ccc([N+](=O)[O-])cc4)[n+]3C2=O)cc1OC | 3% | 4% | 39.3% | -6% | 20% | 55% | -3% | 11% | 66% | 0 | -4% | 28.6% | 9% | 16% | 83% (active) | 3% | 12% | 65.8%
CN(C)CCCN1c2ccc3ccccc3c2Sc2cccc(Cl)c21 | 7% | 99% (active) | 98.3% (active) | 19% | 99% (active) | 97.3% (active) | -1% | 99% (active) | 97.9% (active) | 2 | 99% (active) | 96% (active) | 17% | 99% (active) | 8.95% | 25% | 99% (active) | 98.2% (active)
COc1ccc(C2NCc3c(sc4c3CCCC4)-n3cccc32)cc1 (stereo not given) | -4% | 43% | 57.1% | -2% | 31% | 11.8% | -13% | 84% (active) | 93.2% (active) | -5 | 53% | 57.9% | 0% | 54% | 18.7% | -7% | 87% (active) | 77% (active)
Cc1c(C)c(O)c2c(c1O)C(=O)C=C(Cl)C2=O | 99% (active) | 94% (active) | 88.3% (active) | 100% (active) | 96% (active) | 90.2% (active) | 100% (active) | 97% (active) | 88.3% (active) | 45 | 96% (active) | 90.7% (active) | 99% (active) | 97% (active) | 87.7% (active) | 99% (active) | 96% (active) | 88.6% (active)
O=[N+]([O-])c1ccc(C=NC2CCCCC2)c([N+](=O)[O-])c1 | 0% | 46% | 41% | -1% | 54% | 46% | 2% | 69% | 59.5% | -5 | 25% | -0.85% | 20% | 83% (active) | 55.5% | -5% | 85% (active) | 73.3% (active)
CCCCNc1ncc(OCC)c(NCCCC)n1 | 1% | -1% | 73.5% (active) | 4% | -44% | 88.9% (active) | 0% | 4% | 92.5% (active) | -2 | 4% | 42.6% | 39% | 23% | 94.9% (active) | 0% | 1% | 77.7% (active)
NC(=S)Nc1cccc(C(F)(F)F)c1 | -14% | 92% (active) | 99.2% (active) | -20% | 95% (active) | 99.2% (active) | -10% | 92% (active) | 99.2% (active) | -45 | 92% (active) | 98.9% (active) | -24% | 94% (active) | 98.9% (active) | -19% | 93% (active) | 98.9% (active)
COc1ccc(C(O)(c2ccccc2)c2ccccc2)cc1 | -5% | 98% (active) | 99.1% (active) | -4% | 99% (active) | 99% (active) | -3% | 99% (active) | 99.2% (active) | -5 | 92% (active) | 93.9% (active) | 3% | 87% (active) | 99.5% (active) | -6% | 98% (active) | 98.7% (active)
CC12CCC3C(CCC4CC(O)CCC43C)C1CC=CO2 (stereo not given) | 1% | 98% (active) | 23.4% | 32% | 99% (active) | 50.6% | 17% | 99% (active) | 11.3% | 0 | 99% (active) | -1.5% | 45% | 98% (active) | 59.4% | 24% | 99% (active) | 68.9%
S=C1NC2=C(CSC/C2=C\c2ccccc2)C(c2ccccc2)N1 (stereo not given) | 10% | 96% (active) | 60.2% | -8% | 97% (active) | 58.2% | 8% | 97% (active) | 65.2% | 26 | 96% (active) | 68.8% | -45% | 96% (active) | 73.1% (active) | 35% | 97% (active) | 72.3% (active)
CCCCCCCCCCCCCCCCCc1nnc(N)o1 | 1% | 24% | -11.8% | 7% | 33% | -0.5% | 18% | 51% | 19% | 1 | 36% | 45.6% | 6% | 40% | 11.2% | 6% | 25% | -3.6%
Nc1cc2c(c[n+](CCCBr)c3ccccc23)c2ccccc12 | 41% | 98% (active) | 66.8% | 23% | 99% (active) | 64.6% | 58% | 99% (active) | 68.2% | 46 | 98% (active) | 33.1% | 52% | 99% (active) | 46.5% | 24% | 98% (active) | 71.1% (active)
O=C(N/N=C/c1ccc2c(c1)OCO2)c1ccc([N+](=O)[O-])cc1 | 3% | 2% | 5.35% | -14% | -15% | 14.5% | 8% | 7% | 14.8% | 4 | 5% | 30.7% | 0% | 16% | 0.25% | 3% | 13% | 57%
O=C1C(Br)CCC1(c1ccccc1)c1ccccc1 (stereo not given) | 5% | 91% (active) | 97% (active) | 6% | 93% (active) | 97.2% (active) | 4% | 97% (active) | 98% (active) | 4 | 78% (active) | 78.8% (active) | -10% | 94% (active) | 95.7% (active) | 3% | 96% (active) | 98.2% (active)
O=C1OC(CC(=O)c2ccc(Cl)cc2Cl)C(Cl)=C1Cl (stereo not given) | 0% | 20% | 51% | 8% | 32% | 53.4% | 4% | 50% | 93% (active) | 1 | 6% | 78.4% (active) | -7% | 10% | 58.5% | -1% | 41% | 97.3% (active)
CNC(=O)OCc1c(-c2ccccc2)c(-c2ccccc2)n(-c2ccc(OC)cc2)c1COC(=O)NC | 26% | 96% (active) | 36.1% | 18% | 98% (active) | 78.3% (active) | 20% | 98% (active) | 82.2% (active) | 26 | 98% (active) | 84.9% (active) | 17% | 99% (active) | 80% (active) | 23% | 97% (active) | 91% (active)
CC(C)Nc1nc(NC(C)C)c2cnn(-c3ccccc3)c2n1 | 0% | 55% | 96.7% (active) | 1% | 69% | 83.9% (active) | 2% | 95% (active) | 98.5% (active) | -10 | 24% | 88.3% (active) | 1% | 68% | 81.7% (active) | 3% | 74% (active) | 95.5% (active)
CC(C)CC(NC(=O)C(CCC(=O)OCc1ccccc1)NC(=O)OC(C)(C)C)C(=O)NC(COCc1ccccc1)C(=O)NC(Cc1ccccc1)C(=O)Oc1c(Cl)c(Cl)c(Cl)c(Cl)c1Cl (stereo not given) (Boc-E(OBn)LS(Bn)F-X7; configuration not given here) | 39% | 58% | 80.5% (active) | 36% | 56% | 84.8% (active) | 38% | 80% (active) | 82.8% (active) | 26 | 53% | 85.3% (active) | 34% | 84% (active) | 78% (active) | 42% | 76% (active) | 79.6% (active)
C(=N\N=C\c1ccc2c(c1)OCO2)/c1ccc2c(c1)OCO2 | 2% | 4% | 3.1% | 3% | 2% | -4.3% | 0% | 6% | -3.7% | -32 | -6% | 75.9% (active) | 3% | 1% | 3.9% | 10% | 21% | 6.45%
CNC(=O)c1cc(NC(=O)c2ccc(C(=O)Nc3cc(C(=O)NC)cc(C4=NCCN4)c3)cc2)cc(C2=NCCN2)c1 | 3% | -3% | 98.8% (active) | 11% | 1% | 99.6% (active) | -6% | -3% | 99.3% (active) | 0 | 8% | 92.8% (active) | 5% | 1% | 98.7% (active) | 2% | -19% | 98.6% (active)
